Compounds without any hit were thinned out: in the full panel of roughly 83,000, 20% have a hit.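 Step 1: grow cells in 96-well plates. Step 2: add test compound at a single concentration. Step 3: incubate 48 h. Step 4: record percent growth.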 Values without a mark were called inactive. The source made the active and inactive calls. The calls were made as follows: active = growth percent below 10; inactive = the rest.
Assays:
Experiment in all cases: NCI-60 one-dose screen, 48 h (100 = growth as untreated, 0 = no growth, -100 = all killed)
Settings in all cases: 10 µM unless noted
[1] = test system: SK-MEL-2 melanoma
[2] = test system: EKVX NSCLC
[3] = test system: SN12C renal
[4] = test system: UO-31 renal
[5] = test system: TK-10 renal
[6] = test system: ACHN renal
[7] = test system: CAKI-1 renal
[8] = test system: A498 renal
[9] = test system: CCRF-CEM leukemia
[10] = test system: MOLT-4 leukemia
[11] = test system: RPMI-8226 leukemia
[12] = test system: OVCAR-8 ovarian
[13] = test system: OVCAR-4 ovarian
[14] = test system: SK-OV-3 ovarian
[15] = test system: IGROV1 ovarian
[16] = test system: OVCAR-3 ovarian
[17] = test system: HS 578T breast
[18] = test system: NCI/ADR-RES ovarian
[19] = test system: OVCAR-5 ovarian

Row | SMILES | growth [1] | growth [2] | growth [3] | growth [4] | growth [5] | growth [6] | growth [7] | growth [8] | growth [9] | growth [10] | growth [11] | growth [12] | growth [13] | growth [14] | growth [15] | growth [16] | growth [17] | growth [18] | growth [19]
1 | CNc1ccc(Nc2cccc(C)c2)c2c1C(=O)c1ccccc1C2=O | 60% | 164% | 80.4% | 58.3% | 100% | 78.1% | 131% | 89.2% | 102% | 85.1% | 74.3% | 99.6% | 81.6% | 86.4% | 11.2% | 110% | 101% | 98.8% | 
2 | CC(=O)OC[C@H]1OC(Sc2sc(C(=O)c3ccc(C)cc3)c(N)c2-c2nc3ccccc3s2)[C@H](OC(C)=O)[C@@H](OC(C)=O)[C@@H]1OC(C)=O (stereo partly drawn) | 93.6% | 75% | 41.9% | 25.7% | 99.3% | 23.1% | 53.7% | 98.9% | 60.5% | 80% | 46.5% |  | -13.9% (active) | 89.9% | 48.2% | 59.4% | 52.5% | 62.9% | 58.6%
3 | O=C(Oc1cccc2ccccc12)Oc1cccc2ccccc12 | 104% | 88.3% | 97.2% | 55% | 139% | 98% | 86.8% | 107% | 88.7% | 93.2% | 113% | 107% | 113% | 102% | 73.6% |  | 106% | 103% | 103%
4 | COc1cc(Nc2nc(NCCN)nc3cc[nH]c(=O)c23)cc(OC)c1 | 30.8% | 87.5% | 70.3% | 112% | 95.3% | 99% | 94.1% | 111% | 68.6% | 74.4% | 80% | 76.3% | 80.7% | 51.4% |  | 109% | 82.5% | 98.6% | 
5 | COc1ccc(C2=Nn3c(nnc3-c3cc(Cl)cc(Cl)c3Cl)SC2)cc1 | 22.4% | 41.3% | 39.3% | 5.61% (active) | 57.5% | 33.5% | 47.6% | -11.3% (active) | 0.0891% (active) | 8.31% (active) | 1.17% (active) | 19.5% | 30.8% | 24.4% | -11% (active) |  | 11.7% | -20.8% (active) | 6.36% (active)
6 | Cc1ccc2nc(NC(=O)CSc3nc(Cl)c(C#N)c(-c4ccccc4)n3)sc2c1 | 102% | 102% | 98.2% | 80.7% | 107% | 102% | 94.8% | 102% | 105% | 104% | 96.9% | 98.3% | 105% | 95.7% | 93.3% | 107% | 95.9% | 102% | 
7 | COc1c(C2CC(=O)Nc3c2c(C)nn3-c2nc3ccccc3[nH]2)cc2c(c1OC)OCO2 (stereo not drawn) | 29.6% | 58% | 68.8% | 45.4% | 66.9% | 55.8% | 71.6% | 22.6% | 11.3% | -12.7% (active) | 53.6% | 52% | 83.2% | 42% |  | 36.1% | 28.3% | 39.8% | 105%
8 | COc1ccc(C(=O)C[C@]2(O)C(=O)Nc3c(Cl)ccc(Cl)c32)cc1 | 37.5% | 51.2% | 39.8% | 46.8% | 71.6% | 44.5% | 32.3% | -23.6% (active) | 15.8% | 34.1% | 20.1% | 33.1% | 48.4% | 33.1% | 34.8% |  | -3.94% (active) | 14.1% | 52.1%

— PubChem BioAssay (NCI)
